Hit rate of the full screen: of about 1,300 compounds, about 750 (58%) were called active. Some of the results follow. Unmarked numbers belong to inactive results.
Each molecule was assayed against Sulfhydryl oxidase 1 (Homo sapiens) (UniProt O00391) (assay: inhibition of human sulfhydryl oxidase QSOX1 – biochemical, ROS-Glo H2O2 luminescence, HTS, primary screen (AID 1347418)). Conditions: recombinant QSOX1, ROS-Glo H2O2 luminescence; at 12.5 µM; hits give high values; active = any value above zero.
Chain of Sulfhydryl oxidase 1 (Homo sapiens) (O00391 whole entry, looked up): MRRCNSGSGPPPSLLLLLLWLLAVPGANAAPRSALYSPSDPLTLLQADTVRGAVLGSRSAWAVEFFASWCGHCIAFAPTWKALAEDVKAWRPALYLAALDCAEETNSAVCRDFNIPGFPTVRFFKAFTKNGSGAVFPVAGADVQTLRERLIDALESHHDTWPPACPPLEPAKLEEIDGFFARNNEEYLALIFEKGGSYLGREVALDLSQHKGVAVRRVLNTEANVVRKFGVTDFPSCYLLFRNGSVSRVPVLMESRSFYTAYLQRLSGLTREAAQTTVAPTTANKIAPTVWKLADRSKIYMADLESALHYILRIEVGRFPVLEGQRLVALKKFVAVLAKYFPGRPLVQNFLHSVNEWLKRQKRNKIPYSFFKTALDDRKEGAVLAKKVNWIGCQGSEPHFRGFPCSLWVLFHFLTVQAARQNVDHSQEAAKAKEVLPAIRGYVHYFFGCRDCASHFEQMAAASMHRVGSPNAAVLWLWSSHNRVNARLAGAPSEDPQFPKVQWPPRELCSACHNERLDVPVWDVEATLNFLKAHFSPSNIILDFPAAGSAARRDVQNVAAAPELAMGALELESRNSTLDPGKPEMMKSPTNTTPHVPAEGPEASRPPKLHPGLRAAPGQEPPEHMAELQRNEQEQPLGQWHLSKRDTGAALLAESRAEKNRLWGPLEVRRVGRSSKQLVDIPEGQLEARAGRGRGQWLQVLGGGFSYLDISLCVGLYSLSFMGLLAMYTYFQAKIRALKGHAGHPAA
COc1cccc(-c2cc(=O)c3ccccc3o2)c1N was tested, and the inhibition was 0.9% (active). For N=c1nc(N2CCCCC2)cc(N)n1O, the inhibition was 1% (active). For CC[C@@H]1Cc2cc(O)ccc2C2=C1c1ccc(O)cc1C[C@H]2CC, the inhibition was 41.5% (active). COc1ccccc1OCCNCC(O)COc1cccc2[nH]c3ccccc3c12 (stereo unspecified) was tested, and the inhibition was 1.9% (active). Nc1ncnc2c1ncn2[C@@H]1O[C@H](CO)[C@H](O)C1O (stereo partly specified) showed an inhibition of -0.5%. NCC1OC(O[C@@H]2[C@H](O)C(OC3C(O)C(N)CC(N)C3OC3OC(CO)C(O)C(O)C3N)O[C@@H]2CO)C(N)C(O)C1O (stereo partly specified) showed an inhibition of -3.5%. With S=C(S)N1CCCC1 the inhibition was 19.5% (active). For NCCS, the inhibition was 3.5% (active). With C#CCCN the inhibition was 0.1% (active). With CN(C)CCC(c1ccc(Br)cc1)c1ccccn1 (stereo unspecified) the inhibition was 0.5% (active). In the case of COCCOC(=O)C1=C(C)NC(C)=C(C(=O)OC(C)C)C1c1cccc([N+](=O)[O-])c1 (stereo unspecified), the inhibition is reported as -2.5%. Work on C=CCn1c(=O)c2c(nc(-c3ccc(S(=O)(=O)O)cc3)n2C)n(C)c1=O yielded an inhibition of -0.9%. CN1CCN(c2nc3cc(C(F)(F)F)ccc3n3cccc23)CC1 was tested, and the inhibition was 6.5% (active). For CCCCCCCCCCCCCCCCCCNC(=O)OCC(COP(=O)([O-])OCC[n+]1ccsc1)OC (stereo unspecified), the inhibition was -4.6%. Work on CC(C)(C)[C@]1(O)CCN2C[C@H]3c4ccccc4CCc4cccc(c43)[C@@H]2C1 yielded an inhibition of -0.1%. For NC(N)=Nc1nc(CSCC/C(N)=N/S(N)(=O)=O)cs1, the inhibition was 0.1% (active). With Cc1cccc(C#Cc2ccccc2)n1 the inhibition was 2.9% (active). NS(=O)(=O)c1cc2c(cc1Cl)NC(C1CC3C=CC1C3)NS2(=O)=O (stereo unspecified) was tested, and the inhibition was -0.4%. For CC(=O)Oc1cc(C(C)C)c(OCCN(C)C)cc1C, the inhibition was 0.4% (active). Work on COc1cc([C@@H]2c3cc4c(cc3[C@@H](O[C@@H]3O[C@@H]5CO[C@@H](C)O[C@H]5[C@H](O)[C@H]3O)[C@H]3COC(=O)[C@H]23)OCO4)cc(OC)c1O yielded an inhibition of 0%. For CSc1nc(N)c2ncn([C@@H]3O[C+](COP(=O)([O-])OP(=O)(O)O)[C@H](O)C3O)c2n1 (stereo partly specified), the inhibition was 0.7% (active). O=C(O)C1CCNCC1 gave an inhibition of -2.2%. Molecule Nc1nc2c(ncn2COCCO)c(=O)[nH]1 has an inhibition of 0%. With Cc1cc(O)c2c(c1)C(=O)c1cc(O)cc(O)c1C2=O the inhibition was 10.6% (active). Cc1cccc(C)c1NC(=O)C(C)N (stereo unspecified) was tested, and the inhibition was 8% (active). For CC(C)(CO)Cc1cc(C(C)(C)C)c(O)c(C(C)(C)C)c1, the inhibition was 4.9% (active). In the case of Cc1cccc(-c2[nH]c(C(C)(C)C)nc2-c2ccc3nccnc3c2)n1, the inhibition is reported as 6% (active). In the case of COc1ccccc1N1CCN(CCN2C(=O)CC3(CCCC3)CC2=O)CC1, the inhibition is reported as 17.2% (active). O=NN(CCCl)C(=O)NCCCl showed an inhibition of -3.4%. CC(=O)c1ccc(S(=O)(=O)NC(=O)NC2CCCCC2)cc1 gave an inhibition of -5.7%. In the case of Cc1ccc(O)c(N=Nc2ccccc2)n1, the inhibition is reported as 67.9% (active). In the case of CN1CCC(=C2c3ccccc3C=Cc3ccccc32)CC1, the inhibition is reported as 2.2% (active). With CCCCCCCC/C=C\CCCCCCCC(=O)NCc1ccc(O)c(OC)c1 the inhibition was -4.3%. CC(=O)N1CCN(c2ccc(OC[C@H]3CO[C@](Cn4ccnc4)(c4ccc(Cl)cc4Cl)O3)cc2)CC1 was tested, and the inhibition was 9.3% (active). For CNC1(C)C2CCC(C2)C1(C)C (stereo unspecified), the inhibition was -2%. C[C@]12CCC(=O)C=C1CC[C@@H]1[C@@H]2CC[C@@]2(C)[C@H]1CC[C@]2(O)C(=O)CO was tested, and the inhibition was 1.9% (active). CNC(=O)[C@H]1O[C@@H](n2cnc3c(NCc4cccc(I)c4)ncnc32)C(O)[C@H]1O (stereo partly specified) was tested, and the inhibition was -1.8%. In the case of CC1=C(CC(=O)O)c2cc(F)ccc2/C1=C\c1ccc(S(C)=O)cc1 (stereo unspecified), the inhibition is reported as -0.4%. NC[C@@H]1O[C@H](c2ccccc2)Cc2c1ccc(O)c2O was tested, and the inhibition was 11% (active). With Cc1c(OCC(F)(F)F)ccnc1CS(=O)c1nc2ccccc2[nH]1 (stereo unspecified) the inhibition was -0.2%. CCC(NC(C)C)C(O)c1ccc(O)c(O)c1 (stereo unspecified) was tested, and the inhibition was 6.4% (active). For CCc1cccc2c3c([nH]c12)C(CC)(CC(=O)O)OCC3 (stereo unspecified), the inhibition was 9.9% (active). In the case of CCCN(CC1CC1)c1nc(C)nc(Nc2c(Cl)cc(Cl)cc2Cl)c1Cl, the inhibition is reported as 0.1% (active). With Cc1cc(NC(=O)Nc2ccc3c(ccn3C)c2)sn1 the inhibition was 4% (active). In the case of O=C(O)[C@@H]1C[C@H](C(=O)O)N1, the inhibition is reported as -6.9%. With CCN(CC)CCCC(C)Nc1ccnc2cc(Cl)ccc12 (stereo unspecified) the inhibition was -4.9%. Work on c1ccc([C@H]2CN3CCSC3=N2)cc1 yielded an inhibition of -2.6%. In the case of Nc1nc(Nc2ccccc2)nc2c1ncn2[C@@H]1O[C@H](CO)[C@H](O)C1O (stereo partly specified), the inhibition is reported as -2.6%. With CN(C)CCC=C1c2ccccc2C=Cc2ccccc21 the inhibition was 1% (active). With O=P(O)(O)C(Cl)(Cl)P(=O)(O)O the inhibition was 5.2% (active). In the case of NC(=O)c1ncn([C@@H]2O[C@H](CO)[C@@H](O)[C@H]2O)n1, the inhibition is reported as -3.1%.

— PubChem BioAssay AID1347418 (Sanford-Burnham Center for Chemical Genomics, 2020)
